Assay results from PubChem BioAssay AID488969 (Vanderbilt High Throughput Screening Facility, 2010).
Whole data set: some 110,000 compounds, median “z-score” near -0.1, cut for the highest 2% near 2. The entries come from a sample that favours the highest values as a whole. Active and inactive are the calls of the source.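 Rule for the calls: active = z-score in the third read window above 3 or below -3; inactive = the rest.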

target: Metabotropic glutamate receptor 8 (Rattus norvegicus) (UniProt P70579); test: mGluR8 Gi/Go-coupled signaling modulation – cell-based, rat, thallium flux, HTS, primary screen (AID 488969); details: HEK293 rat mGluR8, GIRK (G protein-gated inwardly rectifying potassium channel) thallium flux, FluoZin2; at 10 µM; stronger effect = higher value; submaximal glutamate (EC20) added with thallium
Sequence (P70579 whole entry, looked up): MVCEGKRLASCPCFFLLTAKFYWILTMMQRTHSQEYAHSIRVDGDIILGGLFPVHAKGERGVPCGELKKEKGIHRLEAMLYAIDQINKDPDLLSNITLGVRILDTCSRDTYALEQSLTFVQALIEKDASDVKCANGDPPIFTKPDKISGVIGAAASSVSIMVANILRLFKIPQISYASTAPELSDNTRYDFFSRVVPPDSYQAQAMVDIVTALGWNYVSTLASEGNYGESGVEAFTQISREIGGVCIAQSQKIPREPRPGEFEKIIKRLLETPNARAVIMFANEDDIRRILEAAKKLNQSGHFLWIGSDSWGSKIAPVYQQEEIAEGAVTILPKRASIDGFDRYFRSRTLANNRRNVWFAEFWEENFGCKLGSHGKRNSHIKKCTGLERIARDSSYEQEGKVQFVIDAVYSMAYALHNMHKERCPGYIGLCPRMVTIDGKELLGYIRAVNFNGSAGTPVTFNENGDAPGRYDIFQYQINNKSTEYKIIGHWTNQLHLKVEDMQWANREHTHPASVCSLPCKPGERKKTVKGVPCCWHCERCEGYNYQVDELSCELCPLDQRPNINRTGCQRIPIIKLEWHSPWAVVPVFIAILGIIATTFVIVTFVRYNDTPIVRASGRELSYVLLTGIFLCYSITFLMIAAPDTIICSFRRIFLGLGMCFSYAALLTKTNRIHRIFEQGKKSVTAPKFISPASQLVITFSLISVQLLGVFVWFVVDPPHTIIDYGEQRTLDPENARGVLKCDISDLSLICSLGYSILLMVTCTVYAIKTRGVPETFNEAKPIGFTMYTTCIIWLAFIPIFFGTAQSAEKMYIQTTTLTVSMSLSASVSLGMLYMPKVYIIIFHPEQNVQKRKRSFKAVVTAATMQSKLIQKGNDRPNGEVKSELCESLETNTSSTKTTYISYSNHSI

SMILES	z-score
CC(C)(C)c1ccc(S(=O)(=O)NC(Cc2ccccc2)C(=O)O)cc1 (stereo not drawn)	0.161
CCn1c(SCC(=O)Nc2nc(-c3ccccc3)cs2)nnc1-c1ccccc1O	-0.347
COc1ccc(-n2c(C)nc3cc(C(=O)NCc4ccco4)ccc32)cc1	2.54
CCCSc1nc2sc3c(c2c(=O)[nH]1)CCN(Cc1ccccc1)C3	3.04 (active)
COC(=O)c1c(C)[nH]c(C(=O)CSc2ncnc3sc(-c4ccccc4)cc23)c1C	1.11
O=C(c1ccccc1)c1ccc(OCCCN2CCCC2)cc1	-0.0127
CCCCNC(=S)NNC(=O)c1csc(CC)c1	-0.0512
CC1CCCC(NC(=S)Nc2ccc(SC(F)F)cc2)C1C (stereo not drawn)	4.36 (active)
Cc1oc(/C=N/NC(=O)CN(c2ccccc2Br)S(C)(=O)=O)cc1Br	-0.262
O=C(Nc1ccccc1N1CCN(c2ccc(F)cc2)CC1)C12CC3CC(CC(C3)C1)C2	-1.97
COc1cccc(CNC(=O)Cn2cc3c(n2)CCCCC3)c1	-0.00462
CC1(C)N=C(N)N=C(N)N1c1ccc(F)cc1F	-0.421
O=C(CN1CCc2ccccc21)NC(=O)NCc1ccco1	0.562
O=C(Cn1c(C(F)(F)F)nc2ccccc21)c1ccc(Cl)cc1	-0.0833
CCOc1ccccc1Nc1nnc(C)c(=O)[nH]1	-0.155
COc1ccc(-c2nnc(NC(=O)c3ccc(S(=O)(=O)N4CCCc5ccccc54)cc3)o2)cc1	2.07
CC1CN(Cc2ccccn2)CCC1=O (stereo not drawn)	-0.215
CCCCn1c(=O)c(C(=O)c2ccccc2)nc2ccccc21	-0.617
COc1ccc(OC)c(NC(=S)N2CCN(C/C=C/c3ccccc3)CC2)c1	-0.183
Cc1cccc(SCc2noc(C(=O)NC(C)C)c2C(=O)O)c1	-0.0231
Cc1ccc(OCC(=O)NC(=S)Nc2ccc(Br)c(C)n2)cc1	1.02
CCCC(=O)Nc1nc2ccc(S(=O)(=O)N3CCCCC3)cc2s1	-0.273
Cc1ccc(N2C(N)=NC(N)=NC23CCCC3)c(C)c1	0.0847

SMILES	z-score
CCOC(=O)CSc1ncc(-c2ccccc2)cn1	-0.0802
CCN(c1ccccc1)S(=O)(=O)c1ccc(NC(=S)NC(=O)c2cccs2)cc1	2.75
C/C(=N\NC(=O)COc1ccc(C)cc1C(C)C)c1ccc(-n2ccnc2)cc1	2.53
COc1ccc(N2CCN(C(=O)c3cccc(N4C(=O)C5CC=CC(C)C5C4=O)c3)CC2)cc1 (stereo not drawn)	-0.43
CC1(C)CC2CC(C)(CN2C(=S)NC(=O)c2ccccc2Cl)C1 (stereo not drawn)	8.8 (active)
Cc1c(NC(=O)c2cc3nc(-c4ccc(Br)cc4)cc(C(F)(F)F)n3n2)c(=O)n(-c2ccccc2)n1C	-0.51
Cc1cccc(N2C(N)=NC(N)=NC23CCCCC3)c1	2.24
CCN(C(=O)C1CCN(S(=O)(=O)c2cccc3nonc23)CC1)c1ccccc1	-0.39
Cc1sc2ncnc(SCC(=O)N3CCCC3)c2c1C	0.342
CCOC(=O)c1c(NC(=O)CCN2C(=O)c3ccccc3C2=O)sc(C(=O)OC(C)C)c1C	-0.193
CC1CCCN(CC(O)COc2ccc(Cl)cc2)C1 (stereo not drawn)	0.149
O=C(CSc1nc2ccccc2c(=O)n1-c1ccc(F)cc1)Nc1ccc(N2CCOCC2)cc1	-0.000577
O=C(Oc1cccc2c(OC(=O)N3CCCC3)cccc12)N1CCCC1	-0.117
CCOC(=O)C(CC)(CC)/C(C)=N/NC(=O)CC#N	0.316
CCn1cnc2sc(C(=O)Nc3ccc4c(c3)OCO4)c(C)c2c1=O	-0.145
Cc1cccc(NC(=S)NC(C)CCc2ccccc2)c1 (stereo not drawn)	0.2
O=S(=O)(NCc1csc(-c2cccnc2)n1)c1ccc2c(c1)OCCO2	2.01
O=C(Nc1nnc(-c2ccc3c(c2)CCCC3)o1)C1COc2ccccc2O1 (stereo not drawn)	7.22 (active)
COc1ccc(OC)c(NC(=O)C2CC(=O)N(c3ccc(Br)cc3)C2)c1 (stereo not drawn)	3.63 (active)
Cc1ccc(NC(=O)COC(=O)C2CCC(=O)N2)c(S(=O)(=O)N2CCOCC2)c1 (stereo not drawn)	-0.196
COC(=O)c1cc(OC)c(OC)cc1NC(=O)Nc1ccc(OC)cc1OC	3.48 (active)
COc1cc(/C=N\NC(=O)c2ccc(=O)[nH]n2)cc(OC)c1OC	0.00269
CN1C(=S)SC(/[N+]([O-])=C\c2cccs2)C1(C)C (stereo not drawn)	-0.0661

SMILES	z-score
CCc1nnc(NC(=O)CCc2ccc(C)o2)s1	0.332
O=C(Nc1nc2ccc(F)cc2s1)C1CCCO1 (stereo not drawn)	0.535
Cc1ccc(C(=O)O)cc1S(=O)(=O)N1CCOCC1	-0.267
CCCCC(=O)NC(=S)NNC(=O)CC#N	-0.265
O=C(NCC(=O)N(CC1CCCO1)C(C(=O)NC1CCCCC1)c1ccc(F)cc1)c1ccco1 (stereo not drawn)	0.579
Cc1ccccc1C(=O)NNC(=O)Cc1ccccc1	-0.146
CCOc1ccccc1NC(=O)c1ccc(F)c(S(=O)(=O)N2CCC3(CC2)OCCO3)c1	2.77
CCC(C)n1ncn(-c2ccc(N3CCN(c4ccc(OC)cc4)CC3)cc2)c1=O (stereo not drawn)	-0.724
Cc1ccc(N(CC(=O)NCc2ccco2)S(=O)(=O)c2ccccc2)cc1	0.374
Cc1csc(N(C(=O)c2cccc(S(=O)(=O)N(C)C)c2)c2ccccc2)n1	2.2
O=C(NC(=S)Nc1ccccc1N1CCOCC1)c1ccc(-c2cccc(Cl)c2)o1	0.758
Cc1ccc(S(=O)(=O)NCCc2ccncc2)cc1	-0.472
COc1cccc(N(CC(=O)NCc2cccnc2)S(C)(=O)=O)c1	3.97 (active)
Cc1ccc(N2CN=C(c3ccccc3)NC2=S)cc1	0.328
Cc1cc(C)cc(OCC(=O)N2N=C(C(F)(F)F)CC2(O)C(C)(C)C)c1 (stereo not drawn)	4.9 (active)
Cc1cc(F)ccc1NCC(=O)Nc1ccccc1Br	1.92
C/C=C(\C)c1nnc(NC(=O)c2ccco2)s1	-0.358
CC(C)CC(=O)Nc1cccc2c1C(=O)N(c1ccccc1)C2=O	-3.2 (active)
CCCCNC(=S)NC(=O)c1ccc(Cl)cc1Cl	3.01 (active)
COCCN(C(=O)COc1ccccc1)c1nnc(-c2cccnc2)s1	-0.132
Cc1ccc(C(=O)N/C(=C\c2ccccc2)C(=O)OCc2ccccc2)cc1	-0.52
Cc1cccc(NC(=S)NNC(=O)c2sccc2C)c1	2.13
COc1cc(C(=O)OCCN2CCCCC2)ccc1O	0.0129

SMILES	z-score
Cc1ccccc1-c1nnc(Cc2ccccc2)o1	-0.211
Cc1cc(C)nc(SCC(=O)NCc2ccco2)n1	0.232
CCN(CC)c1nc2ccccc2c(N)c1-c1ccccc1	0.0637
CN(C)S(=O)(=O)N(CC(=O)Nc1ccccc1)c1ccccc1	0.311
O=C(Nc1nc2c(s1)CCCC2)c1cccs1	0.315
CC(=O)c1cn(CC(=O)NCc2ccco2)c2ccccc12	-0.774
COc1ccc(Cc2c(N)nc(N)nc2N)cc1	-0.264
COc1ccc(C(=O)NC(=S)N2CCN(c3ccc([N+](=O)[O-])cc3)CC2)cc1	0.274
Cc1ccccc1OC(=O)n1c(=S)oc2cc(Cl)ccc21	1.42
NC(=O)c1ccc(F)cc1	0.635
Cc1cc(Cl)c(S(=O)(=O)Nc2ccc(Cl)cn2)cc1OCC(N)=O	0.203
COc1cc2c(cc1OC)CN(C(=O)C(C)(C)C)CC2	-0.104
CCOC(=O)CSC1=C(C#N)C(=O)NC(c2ccc(OC)cc2)S1 (stereo not drawn)	0.083
CCCN1CCC(NC(=O)Nc2ccc(OC)c(OC)c2)CC1	0.00828
CCC(c1nnnn1C(C)(C)C)N(Cc1ccco1)Cc1cc2cccc(C)c2[nH]c1=O (stereo not drawn)	0.737
CCn1c(O)c(N=NC(=O)CNC(=O)c2ccco2)c2ccccc21	-0.152
CCOC(=O)C1=NN(C(=O)c2ccco2)C2(CC2)C1	-0.239
O=C1c2oc3ccccc3c(=O)c2C(c2cccc(O)c2)N1c1ccccn1 (stereo not drawn)	-0.576
O=C1CCCN1c1ccc(S(=O)(=O)NCCc2ccc(Cl)cc2)cc1	0.203
CCOC(=O)COc1ccc(S(=O)(=O)Nc2ccc(C)cc2)cc1	-0.352
Cc1ccc(/C=N/n2c(C3CCCCC3)n[nH]c2=S)s1	0.644
CCn1c(=S)[nH]c2nc3c(cc2c1=O)CCCC3	2.31
CCCOc1ccc(OCC(=O)c2[nH]c(C)c(C(C)=O)c2C)cc1	0.149

SMILES	z-score
Cc1nc2ccc(S(=O)(=O)NC(C(=O)NCc3ccc4c(c3)OCO4)C(C)C)cc2s1 (stereo not drawn)	-0.0773
Cc1ccc(CSc2ncnc3c2cnn3-c2ccccc2)cc1	0.333
CCOC(=O)c1c(C)[nH]c(=S)c(C#N)c1-c1ccc(Cl)cc1	3.4 (active)
O=C(Nc1nccs1)C1C2/C=C\CCCCC21 (stereo not drawn)	0.175
COc1cc(S(=O)(=O)N(Cc2ccc(C)cc2)Cc2ccco2)ccc1-n1cnnn1	0.205
CNc1cccc2c1C(=O)c1ccccc1C2=O	-0.102
COC(=O)COc1cc(Br)c(/C=C2/SC(=O)N(CC(=O)N3CCCC3)C2=O)cc1OC	0.0962
CCN1CCN(C(c2ccccc2)c2nnnn2CCc2ccc(OC)c(OC)c2)CC1 (stereo not drawn)	0.256
Cc1ccc(NC(=O)C(NC2CCCc3ccccc32)c2ccccc2)c([N+](=O)[O-])c1 (stereo not drawn)	2.09
CCc1ccc(C2NC(C(=O)O)CS2)cc1 (stereo not drawn)	-0.258
COc1ccc(N2C(=O)/C(=C/c3cccs3)NC2=S)cc1	1.07
COc1cc(C)c(S(=O)(=O)N2CCOCC2)cc1C	0.136
CCCCOc1ccc(/C=N/NC(=S)Nc2cc(C)ccc2C)cc1	1.19
Cc1ccccc1CSCC(=O)c1c(N)n(C)c(=O)n(C)c1=O	-0.253
COc1cc(C)nc(N(C)S(=O)(=O)c2ccccc2Cl)n1	-0.0755
COC1(c2ccccc2)NC(=S)NN=C1c1ccccc1 (stereo not drawn)	0.721
CCc1cc2c(NCc3ccco3)ncnc2s1	-0.444
CC(C)CNC(=S)NC(=O)c1ccccc1Cl	8.99 (active)
CCCC(C)NC(=O)c1ccc2[nH]c3c(c2c1)CC(C)CC3 (stereo not drawn)	-0.815
CC1CCN(CCCCOc2ccccc2Br)CC1	-0.0355
Fc1ccc(NC(=S)NCc2ccccc2Cl)cc1	1.74
